High-throughput results: PubChem, several laboratories
Platelet DG rel – platelet dense granule release activity; human platelet-rich plasma, SFLLRN dense granule ATP release, luminescence; inhibition, %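 (compounds screened at 7.5 µM in platelet-rich plasma)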; actives 0.22% (n = 300,000);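 active = mean replicate score, as percent of positive control, at or above 50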
HSP90 inh – HSP90 refolding inhibition in rabbit reticulocyte lysate; luciferase refolding luminescence, 3 h; inhibition, % at 5.6 µM; actives 0.91% (n = 290,000);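 active = inhibition above the screen-wide mean plus 3 SD, computed separately per campaign, cut at about 16% in these data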;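 also: 0% = DMSO wells and 100% = 60 µM geldanamycin wells; inhibitors lower the luminescence because luciferase stays unfolded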
HSF-1 act – increases HSF-1 driven luciferase reporter signal; NIH3T3-HGL HSF-1 luciferase reporter, MG132, 8 h; 100% = twice DMSO control signal; activation, % at 9 µM; actives 1.7% (n = 300,000);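 active = mean replicate activation of at least 50% with a set share of replicates each reaching 50%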;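 also: 0% = median of the neutral control wells and 100% = twice that signal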
MPTP inh – blocks calcium-induced mitochondrial swelling; isolated mouse mitochondria, Ca2+ swelling absorbance, 30 min; inhibition, % at 10 µM; actives 1.4% (n = 360,000);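 active = inhibition of 50% or more, scaled per plate between neutral and stimulator controls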;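 also: 0% = DMSO wells given calcium and 100% = 1 mM EGTA wells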
HSF1 inhib – HSF1 inhibition | NIH3T3-HGL HSE-luciferase, MG132-induced, luminescence 8 h; hits give low values | activity change, negative = inhibition, % at 7.5 µM (by protocol) | actives 0.77% (n = 300,000);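 active = more than half of replicate wells show activity change below -50%, luminescence cut by over half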;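 also: luciferase reports HSF-1 transcriptional activity via heat shock element; 0% = median of DMSO wells and -100% = zero luminescence signal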
dFosB act – enhances mouse delta FosB homodimer DNA binding; P13346; actives 0.99% (n = 340,000); AID 493131; activation, % at 25 µM; purified delta FosB, TAMRA-CDK5 oligo fluorescence polarization; percent of positive-control signal above neutral wells;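 active = mean activation above about 17%, with every replicate also reaching it, limit read from the data, passing the limit was not always enough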
Target sequence (P13346 whole entry, looked up): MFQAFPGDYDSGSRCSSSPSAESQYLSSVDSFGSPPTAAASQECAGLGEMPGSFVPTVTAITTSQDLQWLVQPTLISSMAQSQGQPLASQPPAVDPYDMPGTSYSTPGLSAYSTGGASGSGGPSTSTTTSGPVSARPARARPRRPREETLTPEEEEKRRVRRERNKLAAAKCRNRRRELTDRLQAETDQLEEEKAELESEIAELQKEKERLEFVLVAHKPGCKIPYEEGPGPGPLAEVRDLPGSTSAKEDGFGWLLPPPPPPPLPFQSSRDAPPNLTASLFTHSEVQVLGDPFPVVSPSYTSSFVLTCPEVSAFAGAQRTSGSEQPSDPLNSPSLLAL
Starred values were filed as active, the others as inactive. Hits are enriched below; roughly 4.9% of the tested compounds scored in any of these assays.

CC1CCN(S(=O)(=O)c2ccc3c(c2)c(=O)c(C(=O)NCc2ccco2)cn3C)CC1 was read as Platelet DG rel -16, HSP90 inh 4, HSF-1 act 0, MPTP inh 0, HSF1 inhib 5 and dFosB act -10.
Screening O=C1CC(c2ccccc2)CC(O)=C1C=Nc1cccc(Cl)c1 (stereo not drawn) returned Platelet DG rel 4, HSP90 inh 2, HSF-1 act 120*, MPTP inh 1, HSF1 inhib 79 and dFosB act -5.
O=C(Nc1ccncc1)c1ccc2ccccc2c1 was read as Platelet DG rel 5, HSP90 inh -2, HSF-1 act -6, MPTP inh 9, HSF1 inhib 4 and dFosB act -15.
`COc1ccc(C(C(=O)NCC2CCCO2)N(Cc2cccs2)C(=O)c2snc(C(N)=O)c2N)cc1OC` (stereo not drawn) gave Platelet DG rel -1, HSP90 inh -4, HSF-1 act 21, MPTP inh -1, HSF1 inhib 1 and dFosB act -11.
N#CC1=C(N)N(c2ccc(Oc3ccccc3)cc2)C(=O)C1 was read as Platelet DG rel -101, HSP90 inh 1, HSF-1 act -91, MPTP inh -4, HSF1 inhib -89* and dFosB act -6.
For CCOC(=O)CSc1cc(-c2ccccc2)nc2ncnn12 the results were Platelet DG rel -9, HSP90 inh -3, HSF-1 act 75*, MPTP inh 2, HSF1 inhib 47 and dFosB act -16.
`O=C(O)COn1c(-c2ccccc2)nc2ccc(Cl)cc21` gave Platelet DG rel -6, HSP90 inh -2, HSF-1 act 6, MPTP inh 0, HSF1 inhib 0 and dFosB act 0.
O=C(NCCc1ccc(Cl)cc1)c1ccc(Br)s1 was read as Platelet DG rel -5, HSP90 inh -2, HSF-1 act 67*, MPTP inh -2, HSF1 inhib 53 and dFosB act 3.
N/C(=N\OC(=O)COc1ccc2ccccc2c1Br)c1ccccn1 was read as Platelet DG rel -8, HSP90 inh -1, HSF-1 act 83*, MPTP inh 0, HSF1 inhib 48 and dFosB act -5.
CC1CCCN(C(=O)c2ccc(-c3ccccc3Cl)o2)C1 (stereo not drawn) was read as Platelet DG rel -18, HSF-1 act 58*, MPTP inh -1, HSF1 inhib 31 and dFosB act -21.
Screening Cc1ccc2c(c1)C(=NC1CCCCC1)c1cc3ccccc3nc1-2 returned Platelet DG rel -11, HSP90 inh -3, HSF-1 act 60*, MPTP inh 1, HSF1 inhib 44 and dFosB act -13.
CC(C)Oc1ccc(CN2CCCC(CO)(Cc3ccccc3)C2)cc1CO (stereo not drawn) was read as Platelet DG rel -1, HSP90 inh 3, HSF-1 act 8, MPTP inh 3, HSF1 inhib 1 and dFosB act -13.
`CS(=O)(=O)c1ccc(C(=O)Nc2ccc(N3CCCC3)cc2)c(Cl)c1` gave Platelet DG rel 2, HSP90 inh -2, HSF-1 act 7, MPTP inh 0, HSF1 inhib 0 and dFosB act 1.
Screening Cc1ccc(NC(=O)c2cc(-c3ccc(C)c(C)c3O)n[nH]2)cc1C returned Platelet DG rel -1, HSP90 inh -2, HSF-1 act -18, MPTP inh 8, HSF1 inhib 0 and dFosB act 23*.
For CCC1CCCCN1C(=O)Cn1c(=O)n(CCCC(=O)NCc2ccco2)c(=O)c2sccc21 (stereo not drawn) the results were Platelet DG rel -2, HSP90 inh -4, HSF-1 act 8, MPTP inh 0, HSF1 inhib -6 and dFosB act 2.
`Cc1ccc(S(=O)(=O)NC(=O)C2(C)CCN2C(=O)c2ccc(C(F)(F)F)nc2C)cc1` (stereo not drawn) gave MPTP inh -2.
For O=C(Nc1ccccc1-c1nnc(SCc2ccc(Cl)cc2Cl)o1)c1ccccc1 the results were Platelet DG rel 5, HSP90 inh 1, HSF-1 act -7, MPTP inh 2, HSF1 inhib 3 and dFosB act -1.
`O=C(COC(=O)Cn1[nH]c(=O)c2ccccc2c1=O)NNC(=O)c1ccccc1` gave MPTP inh -1 and dFosB act 0.
For COc1ccc(Cl)c2c1[nH]c1nc(SCc3ccccn3)nnc12 the results were Platelet DG rel 13, HSP90 inh 3, HSF-1 act 103*, MPTP inh 1, HSF1 inhib 43 and dFosB act -59.
`CC[C@@]1(O)C(=O)OCc2c1cc1n(c2=O)Cc2cc3c(N)cccc3nc2-1` gave Platelet DG rel 2, HSF-1 act 50*, MPTP inh 1, HSF1 inhib 23 and dFosB act 3.
O=C(NCc1ccco1)C(c1ccncc1)N(C(=O)Cn1nnc2ccccc21)c1ccccc1F (stereo not drawn) was read as Platelet DG rel 6, HSP90 inh 6, HSF-1 act -2, MPTP inh 0, HSF1 inhib -4 and dFosB act 2.
`O=Nc1c(-c2ccccc2)[nH]n(-c2ccccc2)c1=O` gave Platelet DG rel 12, HSP90 inh 8, HSF-1 act 98*, MPTP inh 1, HSF1 inhib 65 and dFosB act -9.
For COc1ccc2nc(NC(=O)c3ccccc3C(=O)O)sc2c1 the results were Platelet DG rel 3, HSP90 inh -2, HSF-1 act 2, MPTP inh 1, HSF1 inhib 0 and dFosB act -9.
CC(C)=C[C@H]1C[C@H](C)[C@H]2CC[C@H](C)c3c(O[C@@H]4OC[C@@H](O)[C@H](O)C4O)c(O)c(C)c1c32 (stereo partly drawn) was read as MPTP inh 2 and dFosB act 5.
O=C(Nc1cccc(O)c1)c1cc(-c2ccco2)on1 was read as Platelet DG rel 25, HSP90 inh 17*, HSF-1 act -3, MPTP inh 0, HSF1 inhib 13 and dFosB act -6.
For CN(Cc1nc(Cc2cccc(F)c2)no1)CC1CCOCC1 the results were Platelet DG rel 1, HSP90 inh 3, HSF-1 act 2, MPTP inh 12, HSF1 inhib -4 and dFosB act 0.
CCOc1ncccc1C(=O)N(C)CC1COc2ccccc2O1 (stereo not drawn) was read as Platelet DG rel -10, HSP90 inh 1, HSF-1 act 175*, MPTP inh -5, HSF1 inhib 97 and dFosB act -2.
Screening O=C(CSc1nnc(CNC(=O)c2ccco2)o1)Nc1cccc(C(F)(F)F)c1 returned Platelet DG rel 1, HSP90 inh -4, HSF-1 act -7, MPTP inh 0, HSF1 inhib 1 and dFosB act 1.
`CCn1c(SCC(=O)NC2CC2)nnc1-c1ccc(C)cc1` gave Platelet DG rel 1, HSP90 inh -2, HSF-1 act 3, MPTP inh -2, HSF1 inhib -3 and dFosB act -3.
